# In the supplement of paper PMC8975748:
# Structures can show the parent of a compound that is named as a salt.
# Tested on: Saccharomyces cerevisiae BY4741 SeMeCo community
# Assay: z-score of subpopulation abundance vs DMSO median, subpopulation auxotrophic for LM; higher = larger share of this subpopulation than in DMSO controls
# Details: 10 µM; 24 h; SM minimal medium; subpopulation (auxotrophy): LM
# Method: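 Fluorescent four-plasmid SeMeCo (self-establishing metabolically cooperating S. cerevisiae BY4741 community; plasmids pH-mRuby2, pL-mWasabi, pU-eCFP, pM-TagRFP657) was grown 24 h in minimal SM medium with each Selleck FDA-approved drug at 10 µM in 384-well plates. Cells were fixed and imaged by high-content confocal microscopy. For each auxotrophic subpopulation (and the prototroph), a z-score gives the deviation from the DMSO vehicle-control population median.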
row,SMILES,z-score of subpopulation abundance
1,CN[C@@H]1[C@@H](O)[C@@H](O[C@@H]2[C@@H](O)[C@H](O[C@H]3O[C@H]([C@@H](C)O)[C@@H](O)[C@H](O)[C@H]3N)[C@@H](N)C[C@H]2N)OC[C@]1(C)O [Geneticin (G418 Sulfate)],0.61
2,CCN(C)C(=O)Oc1cccc([C@H](C)N(C)C)c1 [Rivastigmine],-0.54
3,Oc1cc(Cl)ccc1Oc1ccc(Cl)cc1Cl [Triclosan],-2.25
4,NCCc1c[nH]c2ccc(O)cc12 [Serotonin HCl],-1.09
5,CC(NC(C)(C)C)C(=O)c1cccc(Cl)c1 (stereo not given) [Amfebutamone (Bupropion) HCl],-0.59
6,CC[C@@]1(O)C(=O)OCc2c1cc1n(c2=O)Cc2cc3ccccc3nc2-1 [Camptothecin],-0.25
7,Nc1nc(N)nc(NC2CC2)n1 [Cyromazine],0.84
8,CNC1CC(N)C(O)C(OC2OC(CO)C(O)C3OC4(OC(C(N)CO)C(O)C(O)C4O)OC23)C1O (stereo not given) [Hygromycin B],-0.12
9,Cc1cc(O)ccc1Cl [Chlorocresol],-0.37
10,CN1[C@@H]2C[C@@H](OC(=O)[C@H](CO)c3ccccc3)C[C@H]1[C@@H]1O[C@@H]12 [Scopolamine HBr trihydrate],-0.12
11,N[C@@H]1C[C@H]1c1ccccc1 [Tranylcypromine (2-PCPA) HCl],-0.94
12,CN(C)C(=O)Oc1ccc[n+](C)c1 [Pyridostigmine Bromide],-0.35
13,COc1cc2c(cc1OC)C1CC(=O)C(CC(C)C)CN1CC2 (stereo not given) [Tetrabenazine (Xenazine)],0.75
14,COc1ccc(C(CN(C)C)C2(O)CCCCC2)cc1 (stereo not given) [Venlafaxine],-0.51
15,CCC1=C[C@H]2CN3CCc4c([nH]c5ccccc45)[C@](C(=O)OC)(C2)[C@H]13 [Catharanthine],-0.74
16,C=C(C)[C@H]1Cc2c(ccc3c2O[C@@H]2COc4cc(OC)c(OC)cc4[C@@H]2C3=O)O1 [Rotenone (Barbasco)],-0.22
17,O=C(O[C@H]1C[N+]2(CCCOc3ccccc3)CCC1CC2)C(O)(c1cccs1)c1cccs1 [Aclidinium Bromide],-0.14
18,CN1c2ccccc2C(NCCCCCCC(=O)O)c2ccc(Cl)cc2S1(=O)=O (stereo not given) [Tianeptine sodium],-0.12
19,CCN1CC2(OC(=O)c3ccccc3NC(C)=O)CCC(OC)C34C1C(CC23)C1(O)CC(OC)C2CC4C1(O)C2OC (stereo not given) [Lappaconitine],-0.33
20,CN(C)[C@@H]1C(=O)C(C(N)=O)=C(O)[C@@]2(O)C(=O)C3=C(O)c4c(O)ccc(Cl)c4[C@@](C)(O)[C@H]3C[C@@H]12 [Chlortetracycline HCl],-0.46

row,SMILES,z-score of subpopulation abundance
1,C=C[C@H]1CN2CC[C@H]1C[C@H]2[C@H](O)c1ccnc2ccccc12 [Cinchonidine],-0.08
2,COc1ccc2[nH]cc(CCN)c2c1 [5-Methoxytryptamine],0.28
3,CN1[C@@H]2C[C@@H](OC(=O)[C@H](CO)c3ccccc3)C[C@H]1[C@@H]1O[C@@H]12 [Scopolamine HBr],-0.51
4,CCOC(=O)Nc1ccc(NCc2ccc(F)cc2)cc1N [Retigabine 2HCl],0.17
5,"NCC(O)c1ccc(O)cc1 (racemic) [(+,-)-Octopamine HCl]",0
6,C[N+]1(C)[C@@H]2C[C@@H](OC(=O)[C@H](CO)c3ccccc3)C[C@H]1[C@@H]1O[C@@H]12 [Methscopolamine],-0.56
7,CN(C)[C@@H]1C(=O)C(C(N)=O)=C(O)[C@@]2(O)C(=O)C3=C(O)c4c(O)cccc4[C@@](C)(O)[C@H]3[C@H](O)[C@@H]12 [Oxytetracycline (Terramycin)],-0.04
8,CC[C@@H](C(N)=O)N1CCCC1=O [Levetiracetam],-0.55
9,C=CC[C@]1(O)CC[C@H]2[C@@H]3CCC4=CC(=O)CCC4=C3C=C[C@@]21C [Altrenogest],0.15
10,Cc1cc(C(C#N)c2ccc(Cl)cc2)c(Cl)cc1NC(=O)c1cc(I)cc(I)c1O (stereo not given) [Closantel],1.19
11,CC1(C)SC2C(N)C(=O)N2C1C(=O)O (stereo not given) [6-Aminopenicillanic acid],0.56
12,CC[C@H]1[C@@H]2C[C@H]3[C@@H]4N(C)c5ccccc5[C@]45C[C@@H]([C@@H]2[C@H]5O)N3[C@@H]1O [Ajmaline],-0.31
13,CC(C)(O)C(Cl)(Cl)Cl [Chlorobutanol],0.13
14,CCCN1C[C@H](CSC)C[C@@H]2c3cccc4[nH]cc(c34)C[C@H]21 [Pergolide Mesylate],-0.22
15,CCCCCCCCCCCCCCCC[n+]1ccccc1 [Cetylpyridinium Chloride],0.44
16,CCN(C)C(=O)Oc1cccc([C@H](C)N(C)C)c1 [Rivastigmine Tartrate],0
17,O=c1cccc2n1C[C@@H]1CNC[C@H]2C1 [Cytisine],-0.02
18,O=c1[nH]c2ccccc2n1CCCN1CCC(n2c(=O)[nH]c3cc(Cl)ccc32)CC1 [Domperidone],-0.04
19,NC(=O)CN1CCCC1=O [Piracetam],1.96
20,Oc1cccc2cccnc12 [8-Hydroxyquinoline],-0.41
